From PubChem BioAssay (NCATS)
Records with an inconclusive call do not appear. Entries that show only a call come without a potency. Values without a mark were called inactive. The source made the active and inactive calls. Calls follow the shape of the dose curve; as a rule, active = well fitted inhibition curve with a large enough effect; inconclusive = small, poorly fitted or top-dose-only effect; inactive = no such curve, though single readings can be large or run the other way. Where a SMILES comes first, the peptide text is derived from it. The star is where a group is joined. AFC = O=c1cc(C(F)(F)F)c2ccc(N*)cc2o1

Assays:
[1] = test system: Zika virus NS2B-NS3 protease (unlinked complex); assay: Primary screen GU Rhodamine qHTS for Zika virus inhibitors: Unlinked NS2B-NS3 protease assay (AID 1347159); also: nearly all actives have a fitted effect of over 60% in size
How it was run: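 Buffer 10 mM Tris-HCl pH 8.0, 0.01% Tween 20. Unlinked protease 25 nM; compound preincubation 15 min, RT, protected from light. Substrate Rhod110, 1.5 microM; ~15% conversion in 15 min.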

[2] = test system: Zika virus NS2B-NS3 protease (linked construct); assay: Primary screen NINDS Rhodamine qHTS for Zika virus inhibitors (AID 1347160); also: nearly all actives have a fitted effect of over 55% in size
How it was run: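 Aprotinin served as in-plate control. Conditions: 25 nM linked NS2B-NS3, pH 8.0 Tris buffer, titrated compounds, 15 min preincubation and 15 min reaction with 1.5 microM Rhod110 substrate at room temperature.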

Structure (SMILES) | Potency [1] | Potency [2]
CC(=O)NC1=NN(C(C)=O)C(C)(c2ccccc2)S1 (stereo not drawn) | inactive | inactive
CCCOc1ccc(-c2nc(OC)c3ccccc3n2)cc1 | inactive | inactive
CCOc1cc(N2CCC(O)CC2)ccc1Nc1ncc2c(n1)N(C1CCCC1)CCC(=O)N2C | inactive | inactive
COc1cc2c(cc1OC)-c1[nH]nc(Nc3cccc(F)c3)c1C2 | inactive | inactive
NC(=O)[C@H]1CCS[C@@H]2C[C@]3(CCCN3C(=O)Cc3ccc(NC(=O)COc4ccc(Cl)cc4Cl)cc3)C(=O)N12 | inactive | inactive
NC1CCCCN(c2c(F)cc3c(=O)c(C(=O)O)cn(C4CC4)c3c2Cl)C1 (stereo not drawn) | inactive | inactive
O=C(NCc1cccc(O)c1)c1cc2cc(F)ccc2[nH]1 | inactive | inactive
NCCCNc1ccc(Nc2nccc(Nc3cc(C4CC4)[nH]n3)n2)cc1 | inactive | inactive
C=C1CC23CC1CCC2C12OC(=O)C(C)(CCC1O)C2C3C(=O)O (stereo not drawn) | inactive | inactive
COC(=O)C1=COC(OC2OC(CO)C(O)C(O)C2O)C2C1C=CC2(O)CO (stereo not drawn) | inactive | inactive
C=C(C(=O)OC)C1C(O)CC2(C)C(O)CCC(=O)C2C1O (stereo not drawn) | inactive | inactive
CC1(C)C=CN2C(=O)C3=CCCN3C(=O)[C@@H]2C[C@@]12Nc1ccccc1C2=O | inactive | inactive
CC1=C(C(=O)O[C@@H]2O[C@H](COC3OCC(O)C(O)C3O)[C@@H](O)[C@H](O)[C@H]2O)C(C)(C)CCC1 (stereo partly drawn) | inactive | inactive
COc1cc(N2CCC(N3CCN(C)CC3)CC2)ccc1Nc1ncc(Cl)c(-c2c[nH]c3ccccc23)n1 | inactive | inactive
CC(=O)N[C@@H](Cc1c[nH]c2ccccc12)C(=O)N[C@@H](CCC(=O)O)C(=O)N[C@@H](Cc1cnc[nH]1)C(=O)N[C@@H](CC(=O)O)C(=O)Nc1ccc2c(C(F)(F)F)cc(=O)oc2c1 (Ac-WEHD-{AFC}) | inactive | inactive
CCC(COC)n1nnc2c(Nc3ccc(OC)cc3C)nc(C)cc21 (stereo not drawn) | inactive | inactive
CO[C@H]1C[C@@H]2CC[C@@H](C)[C@@](O)(O2)C(=O)C(=O)N2CCCC[C@H]2C(=O)O[C@H]([C@H](C)C[C@@H]2CC[C@@H](OP(C)(C)=O)[C@H](OC)C2)CC(=O)[C@H](C)/C=C(\C)[C@@H](O)[C@@H](OC)C(=O)[C@H](C)C[C@H](C)/C=C/C=C/C=C/1C | inactive | inactive
COC(=O)[C@H](O)[C@H]1C(C)(C)[C@H](OC(=O)C(C)C)[C@@]2(O)C(=O)[C@]1(C)C1CC[C@]3(C)C(CC(=O)O[C@H]3c3ccoc3)[C@]13O[C@@H]32 (stereo partly drawn) | inactive | inactive
COc1ccc([C@@H]2OC[C@H]3[C@@H]2CO[C@@H]3c2ccc(OC3OC(CO)C(O)C(O)C3O)c(OC)c2)cc1OC (stereo partly drawn) | inactive | inactive
C=CC(=O)Nc1cc(Nc2ncc(Cl)c(-c3c[nH]c4ccccc34)n2)c(OC)cc1N(C)CCN(C)C | inactive | inactive
CC1(C)CC[C@]2(C(=O)O[C@@H]3O[C@H](CO)[C@@H](O)[C@H](O)[C@H]3O)CC[C@]3(C)C(=CCC4[C@@]5(C)C[C@@H](O)[C@H](O)C(C)(C)C5[C@H](O)C[C@]43C)[C@@H]2[C@@H]1O (stereo partly drawn) | inactive | inactive
CCCC(=O)C1CCN(c2ncnc3c2CN(C(=O)c2ccc(-c4ccccc4)cc2)CC3)CC1 | inactive | inactive
CC(C)(O[C@@H]1O[C@H](CO)[C@@H](O)[C@H](O)[C@H]1O)C(OC(=O)/C=C\c1ccc(O)cc1)C(=O)OCc1ccc(O[C@@H]2O[C@H](CO)[C@@H](O)[C@H](O)[C@H]2O)cc1 (stereo partly drawn) | inactive | inactive
CC(C)CN(C[C@@H](O)[C@H](Cc1ccccc1)NC(=O)O[C@@H]1CO[C@H]2OCC[C@H]21)S(=O)(=O)c1ccc(N)cc1 | inactive | inactive
c1ccc(-c2csc(N3CCOCC3)n2)cc1 | inactive | inactive
CC(NC(=O)C(O)C(C)C)C(=O)NC1C(=O)N(C)CCc2ccccc21 (stereo not drawn) | inactive | inactive
COc1cc(C(=O)OC[C@@]2(O)CO[C@@H](O[C@H]3[C@H](Oc4ccc(C(=O)O)cc4OC)O[C@H](CO)[C@@H](O)[C@@H]3O)[C@@H]2O)ccc1O | inactive | inactive
COc1c2c(c(C)c3c1C(=O)OC3)OC1(C)CC(O)C(C(C)(C)O)C(C)(CCC(=O)O)C1C2 (stereo not drawn) | inactive | inactive
C=C[C@]1(C)C[C@H](O)[C@@H]2[C@H](OC(=O)[C@@H]2C)C1/C(C)=C/O[C@@H]1O[C@H](CO)[C@@H](O)[C@H](O)[C@H]1O (stereo partly drawn) | inactive | inactive
